Molecules are shown by their SMILES. Active and inactive are the calls of the source. Rule for the calls: active = hit-call score of the fitted dose curve at least 0.9, where 1 is the maximum; inactive = score below 0.9.

A short description of this assay: CCTE_Shafer_MEA_acute_interburst_interval_mean: CCTE's Neural Acute Assay for Mean Interburst Interval, Shafer Lab (AID 2284016).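 Note: percent change of mean interburst interval versus each well's own pre-dose baseline.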 Here is the method:
CCTE_Shafer_MEA_acute assay is conducted using Axion Biosystems 48 well microelectrode array (MEA) plates and Maestro recording system. Each well of the MEA plate contains a grid of 16 microelectrodes embedded in the culture surface. Electrically active cells, such as neurons, can be cultured over the electrodes, and electrical activity in these cells can be recorded extracellularly. The spontaneous firing of neurons is captured from each electrode on a microsecond timescale providing both temporally and spatially precise data. […] The CCTE_Shafer_MEA_acute assay uses primary cultures of rat cortical neurons. As these cultures mature over time, neural networks develop functional activity and form cohesive networks in which electrical activity can be highly coordinated. Baseline 40-minute recordings are made on days post-plating 13 or 15, followed by a secondary 40-minute recording after chemical exposure.CCTE_Shafer_MEA_acute_interburst_interval_mean is a component of the CCTE_Shafer_MEA_acute assay. It measures the average time between the start of consecutive single-electrode bursts (temporally-clustered groups of action potential firing) during a recording in a microelectrode array (MEA) using Axion Biosystems Maestro 768 channel amplifier with the AxIS adaptive spike detector. The recordings before and after chemical treatment are used to calculate a percent change in the mean inter-burst interval in each well.Data from the assay component CCTE_Shafer_MEA_acute_interburst_interval_mean was analyzed into 1 assay endpoint. This assay endpoint, CCTE_Shafer_MEA_acute_interburst_interval_mean, was analyzed in the negative analysis fitting direction relative to DMSO as the negative control and baseline of activity. Using a type of functional reporter, gain or loss-of-signal activity can be used to understand electrical activity.
Spontaneous activity in the cortical cultures was recorded using an Axion Biosystems Maestro 768 channel amplifier and Axion Integrated Studios (AxIS) v1.8 (or later) software. The amplifier recorded from all channels simultaneously (gain = 1200 x; sampling rate = 12.5 kHz/channel): raw signals were filtered with a Butterworth band-pass filter (300-5000 Hz), which filters out slower local field potentials leaving only fast potentials, i.e., "spikes", arising from extracellular currents associated with action potentials (Pine 2006; Wheeler and Nam 2011). On-line spike detection of filtered signals was conducted with the AxIS adaptive spike detector, using a threshold of 8x the root mean squared (rms) noise on each channel. Any electrodes with rms noise levels greater than 5 uV were grounded (e.g., no data were recorded). Once grounded, an electrode was grounded for the duration of the experiment. All recordings were conducted at 37 C. Wells were deemed usable if on the day of the exposure >/= 10 electrodes were active (defined as >/= 5 spikes/min). On DIV 13 or 15, a minimum of three wells from one cortical culture preparation were treated with each compound (0.03-40 uM). Prior to recording baseline activity, each mwMEA plate was placed in the Maestro at 37 C and allowed to sit for 20 min while firing rates stabilized. Baseline activity (40 min) was recorded before the addition of each compound. An additional 40 min of spontaneous activity was recorded in the presence of each compound. Changes in network parameters relative to baseline were assessed following compound treatment.
On to `O=C(O)C(F)(F)C(F)(F)C(F)(F)C(F)(F)C(F)(F)C(F)(F)C(F)(F)C(F)(F)C(F)(F)C(F)(F)F`, for which the molecule was classed as inactive.

On to `CC(C)(OO)c1ccccc1`, for which the molecule was called inactive.

On to `O=C(Nc1ccc2[nH]ccc2c1)c1cc2cc(F)ccc2n1Cc1cccc(F)c1`, for which the AC50 is 4.2 µM (active).

`CCOP(=S)(OCC)SCSP(=S)(OCC)OCC`: the call was inactive.

Turning to `CC(=O)[O][Hg][c]1ccccc1`, the AC50 is 0.941 µM (active).

In the case of `C=C(C)C(=O)[O][Sn]([CH2]CCC)([CH2]CCC)[CH2]CCC`, the molecule was classed as inactive.

Regarding `CCC(=O)C(CC(C)N(C)C)(c1ccccc1)c1ccccc1` (centres undefined), the outcome was inactive.

For the molecule `CC(C)(C)CC(C)(C)c1ccc(O)cc1`, the half-maximal activity concentration (AC50) was 5 µM (active).

In the case of `CC(=O)OC(c1ccccc1)C(Cl)(Cl)Cl` (centres undefined), the molecule was classed as inactive.

For `O=C(O)C(Cl)(Cl)Cl`, the result was inactive.

`ClC1(Cl)C2(Cl)C3(Cl)C4(Cl)C(Cl)(Cl)C5(Cl)C3(Cl)C1(Cl)C5(Cl)C24Cl` (centres undefined): the call was inactive.

As for `O=C1C2(Cl)C3(Cl)C4(Cl)C(Cl)(Cl)C5(Cl)C3(Cl)C1(Cl)C5(Cl)C24Cl` (centres undefined), the molecule was called inactive.

In the case of `CC(C)(C)c1cc(O)ccc1O`, the call was inactive.

Consider `CC(C)(c1ccccc1)c1ccc(O)c(C(C)(C)c2ccccc2)c1`, for which the AC50 is 4.19 µM (active).

With `CCN1CCC2(CC1)COc1cc3c(cc12)N(C(=O)c1ccc(-c2ccc(-c4nnc(C)o4)cc2C)cc1)CC3`, the molecule was classed as inactive.

As for `COC(=O)Cc1ccccc1`, the result was inactive.

Consider `C[C@]12CCC(=O)C[C@@H]1CC[C@@H]1[C@@H]2CC[C@]2(C)[C@@H](O)CC[C@@H]12`, for which the call was inactive.

With `CCCCCCCCc1ccc(O)cc1`, the concentration at half-maximal activity (AC50) is 5 µM (active).

Turning to `CCC(C)(C)c1ccc(O)c(C(C)(C)CC)c1`, the molecule was classed as inactive.

A word on the AC50: it is the concentration giving half of the maximal activity seen.
